Screening results from PubChem.
Rows were chosen to be rich in hits. Some 3.6% of all compounds tested hit in one or more screens of this group.
mHTT CaM bind: inhibitors of human mutant huntingtin-calmodulin interaction; P42858; inhibition, % at 15 µM; AlphaScreen His-mHTT/GST-CaM binding, luminescence; actives 3.6% (n = 190,000);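 further: 0% = both proteins with DMSO and 100% = one protein alone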
Pf apPOL inh: Pf-apPOL DNA polymerase inhibition. Recombinant Pf-apPOL, molecular beacon fluorescence, 1.5 h. actives 0.25% (n = 210,000). inhibition, % at 10 µM
The depositor's hits bear a star; · = no result given. No stated cut-off is given here; in the data, active means inhibition above about 50%; inactive means the rest.

SMILES | mHTT CaM bind | Pf apPOL inh
N#CSCC(=O)N1c2ccccc2Sc2ccc(C(F)(F)F)cc21 | 3 | 14
N#Cc1c(N=Cc2ccco2)sc2c1CCCC2 | 11 | ·
N#C/C(=C\c1ccccc1/C=C(\C#N)c1ccc2c(c1)OCO2)c1ccc2c(c1)OCO2 | 73* | ·
COc1ccc(/C=C/C(=O)Nc2c3c(nn2-c2ccc([N+](=O)[O-])cc2)CSC3)cc1OC | 45 | -6
Cc1ccc(C(=O)Nc2ccc(S(=O)(=O)O)c3cc(S(=O)(=O)O)cc(S(=O)(=O)O)c23)cc1NC(=O)c1cccc(NC(=O)Nc2cccc(C(=O)Nc3cc(C(=O)Nc4ccc(S(=O)(=O)O)c5cc(S(=O)(=O)O)cc(S(=O)(=O)O)c45)ccc3C)c2)c1 | · | 53*
Cc1c(N=Cc2cn(-c3ccccc3)nc2-c2cccnc2)c(=O)n(-c2ccccc2)n1C | 31 | -8
Cc1ccc(C(c2ccc(C)o2)c2cccc([N+](=O)[O-])c2O)o1 | 79* | -8
CC(C)c1ccc(NC(=O)C2CC3CCCN3C23C(=O)Nc2ccccc23)cc1 (stereo not given) | 23 | -1
CCN(CC)S(=O)(=O)c1ccc(OC)c(NC(=O)c2ccc(Cl)cc2[N+](=O)[O-])c1 | 16 | -9
Cc1ccn2c(NC(=O)C(C)Cl)c(-c3cccc(F)c3)nc2c1 (stereo not given) | 69* | 22
Cc1ccc(-c2nc(-c3ccc4nncn4c3)no2)c(C)c1 | 5 | 6
Cc1cccc(C2=NN(C(=O)CN3CCOCC3)C(c3ccccc3F)C2)c1 (stereo not given) | 36 | 4
CC1(C)N=C(c2ccc(Cl)cc2)C(=O)N1CC(=O)Nc1ccc(F)c(F)c1 | 4 | -9
CN(C)c1ccc(Nc2nc(-c3cccnc3)cs2)cc1 | 6 | -8
CC(C)CN(Cc1c(O)ccc2c1OC(=Cc1ccco1)C2=O)CC(C)C | 15 | 2
COc1cccc(NC(=O)c2cccc(N3CCNC(c4ccccc4)C3)n2)c1 (stereo not given) | 16 | -6
O=C(Nc1nc2ccccc2s1)C1CC(=O)N(c2ccc(Br)cc2)C1 (stereo not given) | 60* | 1
CCN(CC)c1ccc(C#N)cc1 | · | 1
O=C(C1CCN(c2nc3ccc(-c4ccc(F)cc4)nc3s2)CC1)N1CCCC1 | 1 | -7
O=C(/C=C/c1ccco1)c1ccc(NC(=O)c2ccco2)cc1 | 93* | -2
CC1=C(C(=O)Nc2ccc(F)c(F)c2)C(c2ccccc2F)NC(=O)N1 (stereo not given) | -1 | -3
CCn1cc(CN2CCC(C(=O)NCc3cccc(Cl)c3)CC2)c2cc(OC)ccc21 | 90* | 1
CC1=C(C(=O)Nc2ccc(C)cc2C)C(c2ccccc2Cl)n2nnnc2N1 (stereo not given) | 14 | 6
O=C(NC1CCCCC1)C(=O)NC1CCCC1 | -8 | 3
CC1(C)CC(=O)C2=C(C1)Nc1ncnn1C2c1ccccc1 (stereo not given) | -2 | 0
SMILES | mHTT CaM bind | Pf apPOL inh
O=C(c1ccccc1)N1CCC(CCNS(=O)(=O)c2ccc(F)cc2F)CC1 | 50* | 3
CCCC(=O)Nc1ccccc1C(=O)N1CCN(C(=O)c2ccccc2NC(=O)CCC)CC1 | -6 | -1
CCOc1ccc(NCC(O)Cn2c(C)c(C)c3ccccc32)cc1 (stereo not given) | 84* | -2
Cc1csc(C(=O)NCC2CCN(S(=O)(=O)C3CC3)CC2)c1 | -4 | -2
Cc1ccc(NC(=O)CSc2nnc3c(n2)[nH]c2ccccc23)cc1Cl | 53* | 3
CC1(C)N=C(c2ccccc2)C(=O)N1CC(=O)Nc1ccc(F)cc1 | -3 | -5
O=C(c1ccoc1)N1CCCn2cc(-c3ccccc3)nc21 | 7 | -3
CN(C)c1ccc2nc3ccc(=O)cc-3sc2c1 | 59* | ·
CC1=NN(c2ccccc2)C(=O)/C1=C/c1ccc2c(c1)OCO2 | 8 | 4
CCc1nnc(NC(=O)c2ccc(S(=O)(=O)N(C)C)cc2)o1 | 24 | -4
NCCCCCCNc1nc2c(=O)[nH]cnc2n1C1OC(CO)C(O)C1O (stereo not given) | -5 | ·
CC(Oc1ccc(Cl)cc1Cl)C(=O)Nc1ncccn1 (stereo not given) | -5 | -2
O=C(c1ccco1)N1CCCC(c2ccnc(-c3ccccc3)n2)C1 (stereo not given) | 61* | -2
CC(=O)C1=C(C)NC(SCC(=O)c2ccc(Cl)c(Cl)c2)=C(C#N)C1c1ccco1 (stereo not given) | 54* | 2
O=S(=O)(c1ccccc1)c1nc(-c2ccccc2)oc1N1CCOCC1 | 1 | -3
O=C1CC(Sc2nc(-c3ccc(Cl)cc3)cc(C(F)(F)F)n2)C2COC1O2 (stereo not given) | 33 | -10
COC(=O)C1=C(N)Oc2cc(C)oc(=O)c2C1c1ccccc1OC (stereo not given) | -3 | -5
Cc1ccc(Cl)cc1N1CCN(C(=O)c2ccc(Cn3cncn3)cc2)CC1 | 89* | -4
N#Cc1ccc(-c2cccs2)nc1SCC(=O)NC1CC1 | 9 | -3
Clc1cc2c(c3ncccc13)OCN(CCCN1CCOCC1)C2 | 100* | -12
CCN(CC)c1ccc(Nc2nc(-c3c(C)nc4ccccn34)cs2)cc1 | 97* | 64*
CC1(C)N=c2ccc([N+](=O)[O-])cc2=N1 | · | 64*
O=C(CSc1cn(Cc2ccccc2Cl)c2ccccc12)N1CCCCC1 | 53* | -7
CCCCC(CC)CNC(=O)CCCn1c(=S)[nH]c2cc3c(cc2c1=O)OCO3 (stereo not given) | -4 | 2
COc1ccc(OC)c(NC(=O)c2c(NCc3ccc(OC)c(OC)c3)sc3c2CCC3)c1 | 52* | -17
SMILES | mHTT CaM bind | Pf apPOL inh
CCCC(=O)N1CCc2cn(CC)c3cccc(c23)C1 | 14 | -2
O=C(O)CCCC(=O)N1N=C(c2ccc(Br)cc2)CC1c1ccco1 (stereo not given) | 22 | -2
CCSc1nnc2c(n1)OC(c1ccccn1)Nc1ccc(Br)cc1-2 (stereo not given) | 10 | 0
Cc1ccc(C2CC(c3ccc(C)cc3C)=NN2C(=O)CN2CCOCC2)cc1 (stereo not given) | 76* | -6
COc1cccc(C(=O)Nc2c3c(nn2-c2cccc(Cl)c2)CSC3)c1OC | 14 | -6
O=C(CCn1nnc2ccccc2c1=O)Nc1ccc(Br)cc1F | -6 | -4
CC(C)CC(C(=O)NC1CCCC(C)C1C)N1C(=O)c2ccccc2C1=O (stereo not given) | -2 | -10
Cc1ccc(C)c(C(C)Sc2ncccc2C(=O)O)c1 (stereo not given) | · | 1
COc1cc(/C=C2/C(=O)N(c3ccc(Cl)c(Cl)c3)N=C2C)cc(OC)c1OC | 14 | -4
NS(=O)(=O)c1ccc(NS(=O)(=O)c2ccc(NC(=S)Nc3ccccc3)cc2)cc1 | 11 | ·
